Hit rate of the full screen: of about 420,000 compounds, about 64,000 (15%) were called active. Not shown: some 27% with an inconclusive outcome. Calls follow the shape of the dose curve; as a rule, active = well fitted inhibition curve with a large enough effect; inconclusive = small, poorly fitted or top-dose-only effect; inactive = flat fitted curve, though single readings scatter. The list is a sample of the results. Entries that show only a call come without a potency.
Potency is read from the fitted curve at half-maximal effect.

The test is described as follows: qHTS for Inhibitors of human tyrosyl-DNA phosphodiesterase 1 (TDP1): qHTS in cells in absence of CPT. Also: nearly all actives have a fitted effect of over 55% in size. The conditions noted are these: DT40 Tdp1-/- hTDP1 cells, no CPT, ATP luminescence, 48 h; activity change, negative = growth inhibition: at 46.2 µM (top of the series). The method, boiled down: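 Cells were dispensed at 400 per well, compounds added by pin tool, plates incubated ≥48 hr at 37 °C, then CellTiter-Glo added for 30 min at room temperature before luminescence reading. Line: DT40 Tdp1-/- complemented with hTDP1; camptothecin omitted.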
On the technique in general: qHTS replaces the single test concentration by a dilution series.
As to `OC(Cc1ccc2ccccc2n1)c1ccc(Cl)c(Cl)c1` (stereo unspecified), the Potency entry is “inactive”.
To `O=C1CCCc2nn(-c3ccccc3)nc21` belongs “inactive”; to `COc1ccccc1NC(=O)C1=C(C)Nc2ncnn2C1c1ccc(C)o1` (stereo unspecified), “inactive”; to `C/C(=N\NC(=O)CCn1nc(C)cc1C)C(C)(C)C`, “inactive”.
Regarding `Cc1cc(NC(=O)CSc2nc(C(C)C)nc3sc4c(c23)CCC(C)C4)no1` (stereo unspecified), the Potency was 23.1 µM (active).
The value for `CCN(CC(=O)Nc1c(F)cccc1F)C(=O)Cc1cccs1` was “inactive”; that for `CCc1nc2nc(C)c(NS(=O)(=O)c3ccc4c(c3)CCCC4)c(=O)n2[nH]1` was “inactive”; that for `CCn1nnc(NC(=O)c2c(OC)cccc2OC)n1` was “inactive”.
To `CCn1c(-c2ccoc2C)n[nH]c1=S` belongs “inactive”; to `COc1ccc(OC)c(NC(=O)C2(C)CCN2C(=O)Cc2ccccc2)c1` (stereo unspecified), “inactive”.
Take `CC(C)Oc1ccc(CNC(=O)C2CCN(c3nc4ccccc4n(C)c3=O)CC2)cc1`: the Potency result is “inactive”.
To `CN(C)c1nc(NN)nc(Nc2ccc(F)cc2)n1` belongs “inactive”.
To `CN1CCc2ccccc2C1Cc1ccccc1NC(=O)c1sc2ccccc2c1Cl` (stereo unspecified) belongs 6.51 µM (active).
The value for `S=c1[nH]nc(-c2ccccc2)n1/N=C/c1c[nH]c2ccccc12` was 6.51 µM (active); that for `CCOc1ccc(CCNC(=O)COC(=O)c2ccc(C)c(S(=O)(=O)N3CCOCC3)c2)cc1OCC` was “inactive”; that for `Cc1cc(C)cc(C(=O)N2CCN=C2SCc2ccc([N+](=O)[O-])cc2)c1` was “inactive”.
With `CCN1CCN(CC(=O)c2cc(OC)c(OC)c(OC)c2)CC1`, the Potency result was “inactive”.
The value for `CCCNC(=O)C1(C)CCCN(Cc2c(C)nn(-c3ccccc3)c2C)C1` (stereo unspecified) was “inactive”; that for `Cc1nc(CC(=O)NNS(=O)(=O)c2ccc(F)c(Cl)c2)cs1` was “inactive”; that for `Brc1ccccc1/C=N/Nc1nc2ccccc2o1` was “inactive”.
To `Cc1ccc(OCC(=O)OC(C)CN(C)Cc2ccccc2)cc1` (stereo unspecified) belongs “inactive”; to `O=C(CC1C(=O)NCCN1CC(c1ccccc1)c1ccccc1)NCC1CCOCC1` (stereo unspecified), “inactive”.
To `Cc1cc(C)c2nc(NC(=O)c3ccc4c(c3)OCO4)sc2c1` belongs “inactive”; to `CC(C)C(=O)NC(NC(=S)NC1CCS(=O)(=O)C1)C(Cl)(Cl)Cl` (stereo unspecified), “inactive”; to `CCOc1ccc(-n2c(O)c(/C=N/Nc3nnc(C)c(=O)[nH]3)c3ccccc3c2=O)cc1`, 0.92 µM (active).
Consider `CCCNC(=O)c1ccc(N2CCC3(CC2)CC(c2cccc(Br)c2)=NO3)c(NC(=O)c2ccco2)c1`, for which the Potency is 6.51 µM (active).
To `Cc1ccsc1-c1nc(CSCC(=O)NCCN2CCCC2)c(C)o1` belongs “inactive”; to `C=CCn1c(CCNC(=O)c2cccs2)n[nH]c1=S`, “inactive”; to `Nn1c(SCC(=O)Nc2nccs2)nnc1-c1ccco1`, “inactive”.
To `NS(=O)(=O)c1ccc(NC(=O)COC(=O)c2ccc(Cl)nc2)cc1` belongs “inactive”; to `CCOC(=O)c1c(NC(=O)Cc2coc3ccc(CC)cc23)sc2c1CCC2`, “inactive”; to `C/C(=N\c1nc2ccccc2n1C)c1cc(Cl)ccc1O`, “inactive”.
To `Cc1cc(C(C)(C)C)cc(S(=O)(=O)Nc2ccc(C(=O)O)cc2)c1C` belongs “inactive”.
On to `CCCOc1ccc(C(=O)Nc2ccc3oc(-c4cccc(Cl)c4Cl)nc3c2)cc1`, for which the Potency was 7.31 µM (active).
To `COc1ccccc1NC(=O)CCSc1nnc(-c2ccc(O)cc2)o1` belongs “inactive”; to `O=C(Nc1ccc(C(=O)O)c(O)c1)c1ccccc1`, “inactive”.
The value for `O=C(OCC(=O)N1CCCCCC1)c1ccc(Br)c(S(=O)(=O)N2CCOCC2)c1` was “inactive”; that for `CC1(C(=O)NS(=O)(=O)Cc2cccc(Cl)c2)CCN1C(=O)Cc1ccccc1` (stereo unspecified) was “inactive”.
The value for `C=CCOc1cccc(C2C(C(=O)c3ccc(C)o3)=C(O)C(=O)N2CCCn2ccnc2)c1` (stereo unspecified) was “inactive”.
Consider `COc1ccc(S(=O)(=O)N2CCN(C(=O)c3cc(C)oc3C)CC2)cc1`, for which the Potency result is “inactive”.
To `Cc1cc(NC(=O)CN2C(=O)NC(CC(C)C)C2=O)no1` (stereo unspecified) belongs “inactive”; to `Cc1onc(-c2c(Cl)cccc2Cl)c1C(=O)c1c[nH]c(C(=O)NC2CC2)c1`, “inactive”.
On to `CCCOP(=O)(c1ccc(N(C)C)cc1)C(O)c1cc(OC)c(OC)c(OC)c1` (stereo unspecified), for which the Potency result was “inactive”.
The value for `CCCc1ccc(OCC(O)CN2CCN(C(=O)OCC)CC2)cc1` (stereo unspecified) was “inactive”; that for `CC(=NCC1CCCO1)c1c(O)[nH]c(=O)[nH]c1=O` (stereo unspecified) was “inactive”; that for `CCc1ccc(-n2nc(C)c3c(C)cc(=O)n(CC(=O)Nc4ccc(F)cc4C)c32)cc1` was “inactive”.
`O=S(=O)(NCc1ccc2c(c1)OCO2)c1cccc2nsnc12`: the Potency result was “inactive”.
With `COc1cc(OC)cc(C(=O)NCCc2csc3nc(-c4ccccc4F)nn23)c1`, the Potency result is “inactive”.
The value for `CCOC(=O)c1c(-c2ccc(C)cc2C)csc1NC(=O)CSc1nnnn1C` was 20.6 µM (active); that for `CN(C(=O)CCN1C(=O)/C(=C/c2ccccc2F)SC1=S)C1CCS(=O)(=O)C1` (stereo unspecified) was 23.1 µM (active).
To `CC(C)(CNCC(O)c1ccccc1)N1CCOCC1` (stereo unspecified) belongs “inactive”; to `CC(C)c1ccc(S(=O)(=O)N2CCC3(CC2)OCCO3)cc1`, “inactive”; to `CC1(C)C(C=C(Cl)Cl)C1C(=O)NC(O)C(=O)c1ccccc1` (stereo unspecified), “inactive”.
With `Nc1cccc(OCCCCCOc2cccc(N)c2)c1`, the Potency was 16.4 µM (active).
As to `COc1ccc(NS(=O)(=O)c2cc(NC(=O)/C=C/c3cc(OC)c(OC)c(OC)c3)ccc2N2CCCCC2)cc1`, the Potency entry was “inactive”.
To `COc1ccc(NC(=S)N2N=CCC2c2ccccc2)cc1` (stereo unspecified) belongs “inactive”; to `CCOc1ccc2oc(C(=O)N(CC)CC(=O)Nc3ccc(NC(C)=O)cc3)c(C)c2c1`, “inactive”; to `O=C(NC(Cc1ccc(O)cc1)C(=O)O)/C(=C/c1ccccc1)NC(=O)c1ccccc1` (stereo unspecified), “inactive”.
To `Cc1nc2ccccc2c(=O)n1NC(=O)c1ccccc1` belongs “inactive”.
The value for `CC(C)Oc1ccc(Oc2ccc(C(F)(F)F)cn2)cc1` was “inactive”; that for `O=C(NCc1ccccc1)C1=C[C@@H](C2CCCCC2)C[C@@H](OCc2ccc(CO)cc2)O1` was 16.4 µM (active); that for `Cc1ccc(-c2ccc(CCC(=O)O)n2-c2ccc(C(N)=O)cc2)cc1` was “inactive”.
Take `Cc1cc(=O)n2c3c(cccc13)CCC2`: the Potency result was “inactive”.
The value for `O=C(NCc1ccc(F)cc1)C1CCC(CNc2c(N3CCOCC3)c(=O)c2=O)CC1` (stereo unspecified) was “inactive”.
The value for `Cc1ccc(-c2ccc(C3=CC(=O)CC(C)(C)C3=O)cc2)cc1` was “inactive”; that for `O=C(O)c1cc(S(=O)(=O)N(Cc2ccccc2)c2cccc(C(F)(F)F)c2)ccc1Cl` was “inactive”; that for `C[C@@H]1O[C@@H](OC[C@H]2O[C@@H](Oc3c(-c4ccc(O)cc4)oc4cc(O)cc(O)c4c3=O)[C@H](O)[C@@H](O)[C@@H]2O)[C@H](O)[C@H](O)[C@H]1O` was “inactive”.
Consider `COc1ccc(N2CCN(S(=O)(=O)c3cc(Br)cnc3N)CC2)cc1`, for which the Potency entry was “inactive”.
Take `Cc1cc(C)c2c(=O)n3c(nc2c1)C(CC(C)C)NC(=O)c1cc2ccccc2cc1-3` (stereo unspecified): the Potency was 4.61 µM (active).
For the molecule `COc1ccccc1CNc1nc2ccc(Cl)cc2n2cnnc12`, the Potency entry is “inactive”.
The value for `CCCCCCCC[n+]1cccc(C(=O)N2c3c(nc(N)[nH]c3=O)NC(C)C2C)c1` (stereo unspecified) was “inactive”.
In the case of `CC(Sc1nc(-c2ccccc2)cc(C(F)(F)F)n1)C(=O)Nc1ccc2c(c1)OCO2` (stereo unspecified), the Potency entry is “inactive”.
With `Cc1cccc(-n2ncc(Cl)c(Cl)c2=O)c1`, the Potency was 4.11 µM (active).
To `Cc1cc([N+](=O)[O-])c(-c2ccc(/C=N/n3cnnc3)o2)cc1Cl` belongs “inactive”; to `CC(C)Cc1nnc(NC(=O)CCC(=O)Nc2ccc3cn[nH]c3c2)s1`, “inactive”.
To `COc1ccc(C)c(Cn2c(-c3nonc3N)nc3ccccc32)c1` belongs 2.31 µM (active).
On to `O=c1c2cc(Br)ccc2nc(-c2cccc(Cl)c2)n1O`, for which the Potency is 23.1 µM (active).
To `CCN(CC)Cc1csc2ccc(Br)cc12` belongs “inactive”.
`O=C(Nc1ccccc1)N1CCN(Cc2ccccc2)CC1`: the Potency entry is “inactive”.
To `CC(C)(C)NS(=O)(=O)CC12CCC(CC1=O)C2(C)C` (stereo unspecified) belongs “inactive”; to `COc1cc(NC(=O)CCNC(=O)Cn2ccc3ccccc3c2=O)cc(OC)c1OC`, “inactive”; to `Cc1cc(C)cc(NC(=O)N2CCCCCCC2)c1`, “inactive”.
The value for `CCN(CC)S(=O)(=O)c1cccc(-c2n[nH]c(=S)n2/N=C/c2ccc(C(=O)OC)cc2)c1` was “inactive”.
The value for `COC(=O)c1sccc1NC(=O)CC1C(=O)NCCN1C(=O)Nc1ccc(F)cc1F` (stereo unspecified) was “inactive”; that for `CCOc1ccc(CN(Cc2ccco2)C(c2cccs2)c2nnnn2C(C)(C)C)cc1` (stereo unspecified) was 16.4 µM (active); that for `COc1ccc(C(CNC(=O)c2ccc(S(=O)(=O)Nc3ccccc3C)cc2)N2CCOCC2)cc1` (stereo unspecified) was “inactive”.
As for `CCOc1ccc(NC(=O)c2ccccc2NS(C)(=O)=O)cc1`, the Potency is 18.4 µM (active).
To `CCn1c(Cc2cccs2)nnc1SCC(=O)c1ccc(C)cc1` belongs 14.1 µM (active); to `CCC1Sc2ccc(S(=O)(=O)CCC(=O)NCc3cccs3)cc2NC1=O` (stereo unspecified), 14.6 µM (active); to `Cc1cccc(OCc2nnc(SCC(=O)N3CCN(C(=O)c4ccco4)CC3)n2C)c1C`, “inactive”.
Regarding `COCCNC(=O)C1CCN(C(=O)C2CC(=O)N(c3ccc(C)cc3)C2)CC1` (stereo unspecified), the Potency result is “inactive”.
For the molecule `C[C@@H]1NC(=O)c2cc([N+](=O)[O-])cc(F)c2NCCC[C@@H](C(N)=O)NC(=O)[C@H](CC(N)=O)NC1=O`, the Potency result is “inactive”.
The value for `Cc1cccc(NC(=O)N2CCN(C)c3ncccc32)c1C` was “inactive”; that for `COCCNC(=O)C1C(=O)Nc2ccccc2C(=O)N1c1ccc2c(c1)OCCO2` (stereo unspecified) was “inactive”; that for `CCNC(=O)C1(C)CCN(Cc2ccc(C(=O)OCC)o2)C1` (stereo unspecified) was “inactive”.
The value for `CCN(c1ccccc1)S(=O)(=O)c1ccc(OCC(=O)N2CCCC2)cc1` was “inactive”; that for `O=C(O)/C=C/c1ccc(S(=O)(=O)N2CCCCCC2)cc1` was “inactive”; that for `Cc1cc2c(cc1C)NC1(C[C@H]3CCC(=O)N4CC[C@@H](C1)[C@@H]34)C(=NC(C)(C)CC(C)(C)C)N2` (stereo partly specified) was 20 µM (active).
The value for `CSc1nnc(-c2ccc(C(F)(F)F)cn2)o1` was “inactive”; that for `CCn1ccnc1CNC(=O)CC1C(=O)NCCN1Cc1ccc(F)cc1Cl` (stereo unspecified) was “inactive”.
Consider `O=C(O)c1ccccc1Cc1ccc(F)c2ccccc12`, for which the Potency entry was “inactive”.
To `CCS(=O)(=O)Nc1ccc(C2=NN(S(=O)(=O)c3ccc(F)cc3)C(c3ccco3)C2)cc1` (stereo unspecified) belongs “inactive”; to `O=C(CSc1nc2c(cnn2-c2ccc(F)cc2)c(=O)[nH]1)N1CCCCCC1`, “inactive”.
To `O=c1[nH]c(CCl)nc2cc(-c3ccc(Cl)cc3)sc12` belongs 2.31 µM (active); to `COc1cccc(Oc2ccc(N)cc2)c1`, “inactive”; to `O=C(Nc1ccc(Cl)cn1)c1cnn2cccnc12`, “inactive”.

The record behind these values is PubChem BioAssay AID686978 (National Center for Advancing Translational Sciences (NCATS), 2013).
